Assay outcomes: PubChem BioAssay, National Center for Advancing Translational Sciences (NCATS)
Sampled rows, rich in hits. Any-hit rate of the full collection: about 7.3%.
ELG1 genotox – induces genotoxicity in HEK293T cells with luciferase-tagged ELG1; Potency, µM (titrated, usually from 46 µM), for inactives: at the highest dose activity change, positive = activation, usual class: activators; 1.3% of 330,000 active; HEK293T ELG1-luciferase reporter, luminescence, 16 h; AID 504466; further: % of control where 0% means no effect; nearly all actives have a fitted effect of over 60% in size
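Genotoxic stress is detected as increased luminescence from luciferase-tagged ELG1 in HEK293T cells, measured with ONE-Glo after a 16 hr treatment at 37 °C.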
SMN2 splice enh – enhancers of SMN2 splice variant expression. Potency, µM (titrated, usually from 46.1 µM), for inactives: top-dose activity change, positive = activation, hits mostly activators. 2.8% of 210,000 active. HEK293 SMN2-luciferase splicing reporter, luminescence, 30-36 h; further: % of control where 0% means no effect; nearly all actives have a fitted effect of over 55% in size
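HEK293 cells carry an SMN2 […]–luciferase reporter in which exon 7 inclusion puts luciferase in frame. Cells were plated 10-12 h before compound addition, then incubated 30-36 h at 37C. ONE-Glo luminescence was read; sodium butyrate at 4.5 mM final served as control.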
Rab9 promoter act – activates the Rab9 promoter. Potency, µM (top dose mostly 9.22 µM), inactives show at the highest dose activation, negative = inhibition, usual class: activators. Huh7 Rab9 promoter-luciferase reporter, luminescence, 24 h. 2.8% of 320,000 active; further: % of control where 0% means no effect; nearly all actives have a fitted effect of over 60% in size
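Luminescence from Amplite-detected luciferase (10 minutes, ambient) reports Rab9 promoter activation. Before that, stable Rab9-luciferase Huh7 cells (1500/well, reduced-serum OP-MEM I plus 10% FBS) were exposed to compound for 24 hours at 37C.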
NPC1 promoter act – activators of NPC1 promoter | 2.4% of 320,000 active | Potency, µM (highest dose often 9.22 µM), for inactives: top-dose activation, actives largely listed as activators | Huh7 NPC1 promoter luciferase reporter, 24 h; further: % of control where 0% means no effect; nearly all actives have a fitted effect of over 60% in size
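Luminescence from an NPC1 promoter-driven luciferase reporter in stably transfected Huh7 cells was measured after 24 h compound treatment at 37 °C, followed by 10 min ambient incubation with luciferase detection reagent.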
Luc counter – counter-screen: inhibitors of Kinase-Glo firefly luciferase; Q27757; 0.28% of 200,000 active; Kinase-Glo luciferase, ATP luminescence, 8 min; Potency, µM (doses to about 38.3 µM), for the others: at the highest dose activity change, negative = inhibition, most hits filed as inhibitors; further: on the % scale 0 is the no-effect control and ±100 the full control effect; nearly all actives have a fitted effect of over 60% in size
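Substrate mix (final 50 mM imidazole pH 7.2, 50 mM KCl, 7 mM MgCl2, 10 uM ATP, 0.01% Tween 20, 0.05% BSA) plus pin-tool compound, then Kinase-Glo detection mix; 8 min ambient, luminescence read.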
FLuc modulator – firefly luciferase modulation, counter-screen for miR-21 project; P08659; purified FLuc, Km substrates, luminescence inhibition; Potency, µM (series often up to 57.5 µM), inactives show at the top dose activity change, negative = inhibition, hits mostly inhibitors; 6.9% of 360,000 active; AID 588342;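 further: plate controls were vehicle for no effect and reference inhibitor for full effect; nearly all actives have a fitted effect of over 55% in size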
Target sequence (P08659 whole entry, looked up): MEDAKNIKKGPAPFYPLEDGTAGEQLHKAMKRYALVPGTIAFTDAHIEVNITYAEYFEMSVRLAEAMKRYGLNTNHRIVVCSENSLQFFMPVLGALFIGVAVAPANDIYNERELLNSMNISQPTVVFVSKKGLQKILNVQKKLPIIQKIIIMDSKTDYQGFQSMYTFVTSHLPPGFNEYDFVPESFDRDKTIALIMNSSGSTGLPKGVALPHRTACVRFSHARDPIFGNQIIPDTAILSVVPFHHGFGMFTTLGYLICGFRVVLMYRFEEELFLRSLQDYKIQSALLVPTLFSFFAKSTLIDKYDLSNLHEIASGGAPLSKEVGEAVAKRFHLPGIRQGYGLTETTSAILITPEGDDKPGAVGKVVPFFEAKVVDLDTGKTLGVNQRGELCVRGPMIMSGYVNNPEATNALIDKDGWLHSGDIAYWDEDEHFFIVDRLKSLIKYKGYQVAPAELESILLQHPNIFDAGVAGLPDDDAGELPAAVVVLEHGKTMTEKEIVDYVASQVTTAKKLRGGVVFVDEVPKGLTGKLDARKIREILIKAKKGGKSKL
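Purified P. pyralis luciferase, 10 nM final, with Km-level 10 uM D-luciferin and 10 uM ATP in 50 mM Tris acetate pH 7.5, 10 mM Mg acetate, 0.01% Tween-20, 0.05% BSA; 6-point qHTS titration about 60 µM downward; luminescence read.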
The depositor's hits bear a star; ? = inconclusive; nt = no result shown; [ ] = another dose, or the depositor's remark. The call rests on the fitted dose curve; in most records, active means well fitted curve in the direction sought with a large enough effect; inconclusive means small, poorly fitted or top-dose-only effect, or another doubt; inactive means no such curve, though single readings can be large; an effect the other way counts as inactive or inconclusive. Potency means the concentration at half of the fitted maximal effect.

SMILES | ELG1 genotox | SMN2 splice enh | Rab9 promoter act | NPC1 promoter act | Luc counter | FLuc modulator
Cc1cc(N2CCN(C)CC2)nc2ccc(NC(=O)Nc3ccccc3Br)cc12 | nt | nt | nt | nt | nt | 1.5µM*
C/C=C/C=C/C(=O)Nc1nccs1 | 11% | -6%[1.84 µM] | ? | 4% | -3% | ?
CC(=O)Nc1ccc(C(=O)Nc2ccc3c(c2)OCO3)cc1 | 13% | 3% | 24% | 16% | -8% | ?
COc1ccccc1NC(=O)c1c(-c2ccc(C)cc2)nnc2ccccc12 | nt | nt | nt | nt | nt | -16%
COC(=O)c1ccc(N=NNc2cccc(Br)c2)cc1 | ? | 5µM* | 1.3µM* | 1.3µM* | -2% | 7.6µM*
O=C(NCCCN1CCN(c2cccc(Cl)c2)CC1)c1cnn(-c2ccc(F)cc2)c1-n1cccc1 | nt | nt | nt | nt | nt | -12%
CCCCS(=O)(=O)N1C2=NC(C(=O)OC)=C(C(=O)OC)[C@@H]3Nc4ccccc4[C@]23C[C@H]1C(=O)OC | nt | 0%[9.22 µM] | nt | nt | -6%[7.66 µM] | nt
COC(=O)c1cc2oc(C)cc2n1Cc1c(C)cc(C)cc1C | nt | 14% | nt | nt | nt | 6%
COC(=O)Cc1c(C)nc2nc(-c3ccc(Cl)cc3)[nH]n2c1=O | ? | 4% | 26% | 17% | 6% | 11µM*
COc1ccc(C(=O)c2c[nH]c(C(=O)NCCCn3ccnc3)c2)cc1 | 5% | -5% | 5% | 1% | 1% | -2%
Cc1ccc(/C=C/C(=O)NCc2cccs2)cc1 | ? | 11µM* | 6% | 25% | 0% | 11µM*
CCc1ccccc1Nc1cc(C(=O)NC(C)c2ccccc2)c2ccccc2n1 (stereo not given) | nt | -16% | nt | nt | nt | ?
COC(=O)C(C)Nc1cccc(Br)c1 (stereo not given) | 0% | nt | -1% | -1% | nt | 1%
CCCCNC(=O)Nc1ccccn1 | 0% | 5µM* | -1% | 0% | -3% | -2%
NCCOc1ccccc1-c1ccccc1 | 0% | 25% | 4.5µM* | -2% | -3% | 6%
O=C(Nc1cccc(O)c1)c1cc(-c2cccs2)on1 | 12µM* | nt | -2% | -1% | nt | 0.85µM*
O=[N+]([O-])c1ccc(Cl)c(-c2ccc(/C=N/c3c(-c4ccco4)nc4ccccn34)o2)c1 | 2% | 22% | ? | 19% | -2% | -19%
Cc1cc(=O)[nH]c(SCn2nnc3ccccc3c2=O)n1 | 3% | 12% | -11% | -1% | 13% | 1%
O=C(Nc1cccc(F)c1)c1oc2ccccc2c1NC(=O)C12CC3CC(CC(C3)C1)C2 | nt | 6% | nt | nt | nt | -2%
Cc1cccc(OCC(=O)Nc2c(C(=O)N3CCN(c4ccccc4)CC3)oc3ccccc23)c1 | nt | nt | nt | nt | nt | 0%
CCOC(=O)Cc1ccc(NC(=O)N2CCc3c(sc4c3CCCC4)C2c2ccc(F)cc2)cc1 (stereo not given) | nt | nt | nt | nt | nt | 4%
O=C(Nc1nc2ccccc2[nH]1)c1ccc(F)cc1 | ? | 14µM* | 0.32µM* | 0.45µM* | ? | 1.1µM*
Fc1ccc(Nc2nc(-c3ccncc3)cs2)cc1 | -1% | ? | ? | ? | 0% | ?
COc1ccc(NC(=O)c2ccc(N3CCOCC3)nc2)cc1 | -1% | nt | 6% | 2% | nt | 1%
Cc1cc(NCc2ccccc2)n2ncc(-c3ccccc3)c2n1 | 4.1µM* | nt | 0.89µM* | 1.6µM* | nt | 2.4µM*
CCN(CC)c1nc(-c2ccc(C(C)(C)C)cc2)nc2ccccc12 | nt | ? | nt | nt | nt | 5.4µM*
CN=C1NN=C(c2cc(C)n(-c3c(C)n(C)n(-c4ccccc4)c3=O)c2C)CS1 | 1% | -2% | -3% | 0% | -1% | -1%
O=C(Nc1ccccc1)Nc1ccccc1C(=O)NCc1ccccc1 | 1% | 1% | 15% | 5% | -12% | 21µM*
Cc1ccc(C2CCN(C(=O)Nc3ccccc3)C2)cc1 (stereo not given) | ? | ? | 4µM* | 4.5µM* | -1% | 12µM*
